PLK1 PBD block: PLK1 (human) polo-box domain binding inhibition. AID 720504. hit rate 2.8% among 360,000. P53350. Potency, µM, for inactives: max response, negative = inhibition, usual class: inhibitors. Plk1 PBD binding of FITC phosphopeptide, fluorescence polarization; note: potency is the fitted concentration of half-maximal effect; series mostly up to about 57 µM; % is set by controls: 0 for no effect and ±100 for the full control effect; nearly all actives have a fitted effect of over 65% in size
Target sequence (P53350 whole entry, looked up, the tested form may be a part): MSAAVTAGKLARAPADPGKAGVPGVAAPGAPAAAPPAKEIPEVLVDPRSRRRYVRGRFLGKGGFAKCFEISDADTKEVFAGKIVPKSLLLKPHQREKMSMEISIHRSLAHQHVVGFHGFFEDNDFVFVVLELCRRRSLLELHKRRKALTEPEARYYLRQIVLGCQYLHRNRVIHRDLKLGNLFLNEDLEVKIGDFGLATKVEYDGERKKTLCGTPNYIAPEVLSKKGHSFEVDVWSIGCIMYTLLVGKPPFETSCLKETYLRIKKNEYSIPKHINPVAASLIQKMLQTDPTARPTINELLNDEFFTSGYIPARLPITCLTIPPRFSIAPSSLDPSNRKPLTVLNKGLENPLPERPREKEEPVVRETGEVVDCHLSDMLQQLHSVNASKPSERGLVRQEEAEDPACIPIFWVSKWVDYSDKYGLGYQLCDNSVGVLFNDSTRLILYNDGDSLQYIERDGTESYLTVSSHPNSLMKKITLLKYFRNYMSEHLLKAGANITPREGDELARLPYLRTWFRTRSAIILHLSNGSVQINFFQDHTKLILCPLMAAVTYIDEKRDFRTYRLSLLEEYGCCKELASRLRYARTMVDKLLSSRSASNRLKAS
CBFb-RUNX1 inh: blocks binding between human CBF-beta and RUNX1; 230,000 tested, under 10 active; AlphaScreen CBFb-His/RUNX1-biotin binding, biochemical; AID 1477; Potency, µM (titrated, usually from 59.8 µM), for inactives: at the highest dose activity, negative = inhibition, actives largely listed as inhibitors; Q01196+Q13951; note: % of control where 0% means no effect
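Room-temperature protein-protein interaction test with 30 nM each of His-tagged CBF-beta and biotinylated RUNX1, 15 min with compound, then 90 min with nickel plus streptavidin beads. Signal read in AlphaScreen mode.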
MBNL1 CUG block: inhibitors of human MBNL1 binding to CUG repeat RNA; Q9NR56; TR-FRET MBNL1-His/biotin-(CUG)12 binding, 665/545 ratio; Potency, µM (highest dose often 57.5 µM), for the others: top-dose activity change, negative = inhibition, usual class: inhibitors; hit rate 0.036% among 280,000; AID 2675; active = well fitted inhibition curve with a large enough effect in the signal ratio, with a control signal flat, not every such curve was filed as active; inconclusive = small, poorly fitted or top-dose-only effect, or effect the other way, or a change in a side signal; inactive = no such curve, though single readings can be large or run the other way; the % refers to the signal ratio; note: potency is the fitted concentration of half-maximal effect; % is set by controls: 0 for no effect and ±100 for the full control effect
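His-tagged MBNL1 binding to biotinylated (CUG)12 RNA was measured by TR-FRET using terbium anti-His antibody (0.055 ng/ul final) and streptavidin-XL665 (5 nM final). Compounds were titrated 92 nM to 58 uM; 60 min at room temperature.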
KCNH2 3.1 inh: KCNH2 3.1 (human) potassium channel inhibition; U2OS KCNH2 3.1, thallium flux FluxOr; stronger effect = lower value; activity change, % (tested at about 1.8 µM); hit rate 0.95% among 340,000; AID 720553;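 active = maximum activity change below -70%; inconclusive = maximum activity change from -70% to -50%; inactive = maximum activity change above -50%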;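 note: thallium influx rate constant from kinetic fluorescence after stimulation buffer; % is set by controls: 0 for no effect and ±100 for the full control effect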
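Channel expression came from 3.1 mutant virus (1.77 x 10^8 /mL) applied to suspended U2OS cells for 4 h. Flux was tracked with FluxOr dye plus Red40 quencher, and kinetic rate constants normalized to controls.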
hERG WT inh: blocks the wildtype human KCNH2 potassium channel; Q12809; U2OS, BacMam KCNH2, thallium flux FluxOr; stronger effect = lower value; activity change, % at 1.84 µM; hit rate 0.37% among 340,000; AID 720551;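 active = maximum activity change below -70%; inconclusive = maximum activity change between -70% and -50%; inactive = maximum activity change above -50%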; note: % is set by controls: 0 for no effect and ±100 for the full control effect
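U2OS cells transduced with wild-type KCNH2 virus are loaded with FluxOr dye for 45 min, and thallium flux is measured in kinetic reads before and after stimulation buffer. Rate constants are normalized to DMSO controls.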
VDR inh: vitamin D3 receptor (human) inhibition. P11473. VDR-SRC2-3 peptide fluorescence polarization, 2 h. Potency, µM, without a hit: max response, negative = inhibition, usual class: inhibitors. hit rate 0.93% among 400,000. AID 504847; note: potency is the fitted concentration of half-maximal effect; % is set by controls: 0 for no effect and ±100 for the full control effect
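Fluorescence polarization assay measuring small-molecule disruption of VDR binding to the coregulator peptide SRC2-3. Compounds were pin-transferred (23 nl) into the reagent mix and incubated 2 h at room temperature before reading.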
Active calls of the source: *. Compounds with a hit are over-represented: about 3.8% of the library has one in this group of screens. Unless noted, calls come from the whole dose curve; as a rule, active = well fitted curve in the direction sought with a large enough effect; inconclusive = small, poorly fitted or top-dose-only effect, or another doubt; inactive = no such curve, though single readings can be large; an effect the other way counts as inactive or inconclusive.

What do the screens show for `COc1ccc(C(=O)CCN2CCc3cc(OC)c(OC)cc3C2)cc1`?
PLK1 PBD block: 26.7µM*; CBFb-RUNX1 inh: 2.6%; MBNL1 CUG block: 1.3%; KCNH2 3.1 inh: -34.4; hERG WT inh: 2.1; VDR inh: inconclusive

Results for COc1ccc2ccc3c(c2c1)N=CC1(O3)N(C)c2ccccc2C1(C)C (stereo unspecified) ?
PLK1 PBD block: -23.9%; CBFb-RUNX1 inh: -24.0%; MBNL1 CUG block: inconclusive; KCNH2 3.1 inh: 6.5; hERG WT inh: 0.6; VDR inh: 50.1µM*

Results for CCOc1cc(C(=S)N2CCOCC2)ccc1OC ?
PLK1 PBD block: 23.8µM*; CBFb-RUNX1 inh: 8.2%; MBNL1 CUG block: -3.2%; KCNH2 3.1 inh: 2.8; hERG WT inh: -1.5; VDR inh: -1.3%

What do the screens show for `CC(=O)C(Cc1ccccc1)NC(=O)CN1c2cccc3cccc(c23)S1(=O)=O` (stereo unspecified)?
PLK1 PBD block: -2.8%; KCNH2 3.1 inh: -11.5; hERG WT inh: -4.0; VDR inh: 16.2%

Results for N#Cc1c(NC(=O)CSc2nc(-c3ccco3)cc(C(F)(F)F)n2)sc2c1CCCC2 ?
PLK1 PBD block: 21.2µM*; CBFb-RUNX1 inh: 10.5%; MBNL1 CUG block: 0.4%; KCNH2 3.1 inh: -12.5; hERG WT inh: 14.1; VDR inh: -23.5%

What do the screens show for `CN1CCC/C1=C1/C(=O)N(c2ccccc2)N=C1NC(=O)Nc1cccc(Cl)c1`?
PLK1 PBD block: 3.77µM*; CBFb-RUNX1 inh: 3.4%; MBNL1 CUG block: -1.5%; KCNH2 3.1 inh: -37.6; VDR inh: inconclusive

How did FC(F)(F)c1ccccc1-c1cncnc1NCCN1CCOCC1 do in these assays?
VDR inh: 44.7µM*

What do the screens show for `CCc1ccccc1NC(=O)Cn1c(=O)n(Cc2ccc3c(c2)OCO3)c(=O)c2ccc(C(=O)NC3CCCCC3)cc21`?
VDR inh: 10.7%

How did CCn1c(N)c(C(=O)NCCOC)sc1=S do in these assays?
PLK1 PBD block: 26.7µM*; CBFb-RUNX1 inh: 0.2%; MBNL1 CUG block: 14.1%; KCNH2 3.1 inh: 3.2; hERG WT inh: 4.8; VDR inh: -10.2%

How did Fc1ccc(Nc2nc(-c3cccc(Cl)c3)c3c(n2)-c2ccccc2OC3)c(F)c1 do in these assays?
VDR inh: 5.2%

What do the screens show for `NS(=O)(=O)c1ccc(NC(=S)NCCc2ccccc2)cc1`?
PLK1 PBD block: 6.7µM*; CBFb-RUNX1 inh: 0.2%; MBNL1 CUG block: -1.3%; KCNH2 3.1 inh: 22.4; VDR inh: -19.4%

What do the screens show for `COC(=O)[C@@]1(C)[C@H]2C(=O)N(Cc3ccccc3)C(=O)[C@H]2[C@H]2CN=C(SCC(=O)c3ccccc3)N21`?
PLK1 PBD block: inconclusive; KCNH2 3.1 inh: -79.6*; hERG WT inh: -3.1; VDR inh: 20µM*

What do the screens show for `CCN(CC)c1ccc(/C=C2/SC(=O)N(C(C)C)C2=O)o1`?
PLK1 PBD block: 55.4%; CBFb-RUNX1 inh: 2.4%; MBNL1 CUG block: 9.8%; KCNH2 3.1 inh: 3.7; hERG WT inh: inactive; VDR inh: 31.6µM*

How did O=C(CC1C(=O)NCCN1Cc1cccc(F)c1)NCCCOc1cccnc1 (stereo unspecified) do in these assays?
PLK1 PBD block: 23.8µM*; MBNL1 CUG block: -5.2%; KCNH2 3.1 inh: 3.4; hERG WT inh: -5.2; VDR inh: -19.6%

How did NC(=O)c1cc2ccc(O)cc2oc1=Nc1ccccc1 do in these assays?
PLK1 PBD block: 15µM*; CBFb-RUNX1 inh: 9.6%; MBNL1 CUG block: inconclusive; KCNH2 3.1 inh: 5.3; hERG WT inh: -0.2; VDR inh: -4.2%

Results for CCc1ccccc1NC(=O)C(C)n1c(=O)cc(C)c2c(C)nn(-c3ccccc3)c21 (stereo unspecified) ?
VDR inh: -3.2%

How did Cc1[nH]n(-c2ccccc2)c(=S)c1C=Nc1ccc([N+](=O)[O-])cc1 do in these assays?
PLK1 PBD block: 2.67µM*; CBFb-RUNX1 inh: 0.7%; MBNL1 CUG block: inconclusive; KCNH2 3.1 inh: -4.2; hERG WT inh: -22.4; VDR inh: 39.8µM*

Results for COc1ccc2c(c1)CCC1(C)CC(=O)C(Br)=C21 (stereo unspecified) ?
PLK1 PBD block: 5.2%; KCNH2 3.1 inh: -8.3; hERG WT inh: 2.1

How did O=c1c(-c2ccccc2)c(O)c2ccccc2n1-c1ccccc1 do in these assays?
PLK1 PBD block: -0.7%; MBNL1 CUG block: -10.3%; KCNH2 3.1 inh: -71.6*; hERG WT inh: -17.9; VDR inh: -5.1%

What do the screens show for `Cc1ccc(COC(=O)c2[nH]c3c(c2C)C(=O)CC(c2ccc(N(C)C)cc2)C3)cc1` (stereo unspecified)?
VDR inh: -4.4%

Results for O=C(COC(=O)CCN1C(=O)c2ccccc2C1=O)Nc1ccc(S(=O)(=O)N2CCCC2)cc1 ?
PLK1 PBD block: -8.6%; CBFb-RUNX1 inh: 0.2%; MBNL1 CUG block: 1.3%; KCNH2 3.1 inh: 9.4; hERG WT inh: 5.6; VDR inh: -11.6%

Results for Cc1nc(-c2nc(-c3c(C(=O)NNC(=O)Nc4cccc(Cl)c4)noc3C)cs2)cs1 ?
PLK1 PBD block: -3.4%; CBFb-RUNX1 inh: -1.0%; MBNL1 CUG block: 3.6%; KCNH2 3.1 inh: 5.6; hERG WT inh: -0.5; VDR inh: -7.6%

Results for O=C(O)c1ccccc1-c1ccccc1C(=O)Nc1ccc(F)cc1 ?
PLK1 PBD block: -9.6%; MBNL1 CUG block: -10.9%; KCNH2 3.1 inh: -6.8; hERG WT inh: 0.8; VDR inh: 1.2%

What do the screens show for `CCC(=O)c1ccccc1OCCCN1CCC(Cc2ccccc2)CC1`?
PLK1 PBD block: 3.5%; MBNL1 CUG block: 1.1%; KCNH2 3.1 inh: -100.2*; hERG WT inh: -130.8*; VDR inh: -2.9%

Results for CCC(C)Nc1nc(N)c([N+](=O)[O-])c(NCc2ccccc2)n1 (stereo unspecified) ?
PLK1 PBD block: 29.9µM*; MBNL1 CUG block: 2.5%; KCNH2 3.1 inh: -23.0; hERG WT inh: -8.3; VDR inh: -8.7%

Results for CN1CCC(N(C)C(=O)c2cc(S(=O)(=O)N3CCOCC3)ccc2Cl)CC1 ?
PLK1 PBD block: -8.7%; KCNH2 3.1 inh: 12.8; hERG WT inh: -1.3; VDR inh: -12.6%

How did Cc1[nH]ccc(=O)c1OCc1c(Cl)cccc1Cl do in these assays?
PLK1 PBD block: -0.2%; CBFb-RUNX1 inh: 6.9%; MBNL1 CUG block: 0.9%; KCNH2 3.1 inh: 5.9; hERG WT inh: -4.8; VDR inh: 9.8%

What do the screens show for `COc1ccc(/C=N/NC(=O)c2nc(-c3ccccc3)cc(-c3ccccc3)n2)cc1`?
PLK1 PBD block: -8.5%; CBFb-RUNX1 inh: 0.7%; MBNL1 CUG block: -0.4%; KCNH2 3.1 inh: -87.5*; hERG WT inh: -24.2; VDR inh: -0.1%

Compound activity (PubChem BioAssay)
